The values below come from PubChem BioAssay AID602405 (Broad Institute, 2012).

Each structure is given as a SMILES string. The campaign covered roughly 360,000 compounds. About 350 (0.097%) were called active. Rule as the data show it: active = inhibition above about 16% (passing the limit was not always enough); inconclusive = no clear call, values can overlap the other calls; inactive = below that. The sample as a whole holds a higher share of actives than the screen did.

This assay relates to UDP-N-acetylbacillosamine N-acetyltransferase PglD (Campylobacter jejuni). The assay is described as follows: blockers of PglD enzyme activity – biochemical, DTNB colorimetric, single point, primary screen (AID 602405). The note with it: purified PglD enzyme, DTNB colorimetric CoA detection; at 12.5 µM; hits give high values.
`CC(C)CNS(=O)(=O)c1ccc(CCC(=O)NCc2ccc(Cl)cc2)cc1`: the inhibition is 0.729% (inactive). The figure for `COc1ccc(NC(=O)Nc2cccc3c2O[C@H](CN(C)C(=O)Nc2cccc4ccccc24)[C@H](C)CN([C@H](C)CO)C3=O)cc1` is 2.27% (inactive); for `O=C(NCCc1ccc(Cl)cc1)C1CCCN1C(=O)NCc1ccccc1` (configuration not stated) it is 1.86% (inactive); for `O=C(Nc1ccc(Sc2ccc(Br)cc2)cc1)c1ccco1` it is 20.2% (active). The figure for `C[C@@H]1CN([C@@H](C)CO)C(=O)c2cc(NC(=O)CCCN(C)C)ccc2O[C@@H](C)CCCCO[C@H]1CN(C)Cc1ccc2c(c1)OCO2` is -1.38% (inactive); for `CCNC(=O)Nc1ccc2c(c1)C(=O)N(C)[C@@H]1CC[C@H](CC(=O)NC3CCCCC3)O[C@H]1CO2` it is 1.07% (inactive). Consider `COc1cccc(CNC(=O)C[C@H]2CC[C@@H](NC(C)=O)[C@@H](CO)O2)c1`, for which the inhibition was -2.55% (inactive). The figure for `COc1ccc(NC(=O)Nc2ccc3c(c2)C(=O)N([C@@H](C)CO)C[C@H](C)[C@H](CN(C)C(=O)Nc2ccccc2)OCCCC[C@@H](C)O3)cc1` is 1.95% (inactive); for `O=C(Nc1ccccc1)N[C@@H]1CC[C@H](CCn2cc(C3(O)CCCC3)nn2)O[C@@H]1CO` it is 2.19% (inactive). The figure for `CC(C)CCNC(=O)c1[nH]c(C(F)(F)F)nc1-c1ccccc1` is -5.32% (inactive); for `C[C@@H]1CN([C@H](C)CO)S(=O)(=O)c2ccc(/C=C/c3ccccc3)cc2O[C@@H]1CN(C)C(=O)Nc1ccc(F)cc1` it is 4.65% (inactive).

`O=C(NNC(=O)c1ccco1)Nc1ccccc1`: the inhibition was 3.41% (inactive). With `CCCCC(=O)Nc1ccc(C(=O)NCCCn2ccnc2)cc1`, the inhibition is 20.6% (active).

As for `C[C@H]1CN([C@@H](C)CO)C(=O)c2cc(NC(=O)Cn3cnnn3)ccc2O[C@H]1CN(C)S(C)(=O)=O`, the inhibition was -4.84% (inactive).

With `CNC(=O)C[C@@H]1CC[C@@H]2[C@H](COC[C@@H](O)CN2S(=O)(=O)c2ccccc2Cl)O1`, the inhibition was 1.56% (inactive).

With `C[C@@H]1CCCCO[C@H](CN(C)Cc2ccc(C(F)(F)F)cc2)[C@@H](C)CN([C@@H](C)CO)C(=O)c2cc(NC(=O)c3ccncc3)ccc2O1`, the inhibition is 3.05% (inactive). As to `CCC(=O)Nc1ccc2c(c1)C(=O)N(C)C[C@@H](OC)[C@H](C)CN(Cc1ccccc1C(=O)O)[C@@H](C)CO2`, the inhibition is 1.3% (inactive). Consider `C[C@@H]1CCCCO[C@H](CN(C)C(=O)C2CCCCC2)[C@@H](C)CN([C@@H](C)CO)C(=O)c2cc(NC(=O)Nc3ccccc3)ccc2O1`, for which the inhibition is -3.55% (inactive). As for `N#C[C@H]1[C@@H](c2ccc(-c3ccccc3F)cc2)[C@H](CO)N1C(=O)c1ccccn1`, the inhibition was -0.127% (inactive). The same measure for `COc1cccc(-c2ccc3c(c2)O[C@H](CN(C)Cc2ccncc2)[C@H](C)CN([C@H](C)CO)S3(=O)=O)c1`: -0.814% (inactive); for `COc1ccc(S(=O)(=O)N[C@@H]2CC[C@H](CC(=O)N3CCc4ccccc4C3)O[C@H]2CO)cc1`: -0.563% (inactive).

Regarding `COc1ccccc1S(=O)(=O)N1CC[C@@H]2[C@H](CO)Nc3ccc(-c4ccccc4F)cc3[C@@H]21`, the inhibition is 2.37% (inactive).

As for `CCC(=O)Nc1ccc2c(c1)C(=O)N(C)[C@@H]1CC[C@@H](CC(=O)N[C@@H](C)c3ccccc3)O[C@@H]1CO2`, the inhibition is 2.31% (inactive). The same measure for `C[C@@H]1CN([C@@H](C)CO)C(=O)c2cc(N(C)C)ccc2O[C@@H](C)CCCCO[C@H]1CN(C)C(=O)CCCN(C)C`: 2.35% (inactive); for `C[C@@H]1CN([C@H](C)CO)S(=O)(=O)c2ccc(C#CCC3CCCC3)cc2O[C@H]1CN(C)Cc1ccc(C(=O)O)cc1`: 6.4% (inactive); for `COc1cccc(CNC(=O)C[C@@H]2C=C[C@@H](NC(=O)C3CCC3)[C@@H](CO)O2)c1`: -2.99% (inactive).

As for `Cc1ccc(S(=O)(=O)N2CCC(C(=O)NCC3CCCO3)CC2)cc1` (configuration not stated), the inhibition is 34.1% (active). The figure for `COCC(=O)Nc1ccc2c(c1)C(=O)N(C)[C@H]1CC[C@@H](CC(=O)Nc3cn(C)nc3C)O[C@@H]1CO2` is 2.19% (inactive). Turning to `Cc1ccccc1-c1ccc2c(c1)O[C@H](CN(C)C)[C@H](C)CN([C@@H](C)CO)S2(=O)=O`, the inhibition was 4.9% (inactive). Consider `CC(C)C#Cc1ccc([C@@H]2[C@@H](CO)N3CCCCN(C(=O)c4ccc5c(c4)OCO5)C[C@H]23)cc1`, for which the inhibition is -1.45% (inactive).

As for `C[C@@H]1CCCCO[C@@H](CN(C)S(=O)(=O)c2ccccc2)[C@H](C)CN([C@H](C)CO)C(=O)c2cc(NC(=O)CCC(F)(F)F)ccc2O1`, the inhibition was 0.918% (inactive). The same measure for `C[C@H]1CN([C@@H](C)CO)C(=O)c2cc(-c3cccc(F)c3)cnc2O[C@@H]1CN(C)Cc1cncnc1`: 4.73% (inactive); for `Cc1noc(C)c1NC(=O)Nc1ccc2c(c1)C(=O)N([C@H](C)CO)C[C@H](C)[C@H](CN(C)C(=O)C1CCCCC1)OCCCC[C@@H](C)O2`: 0.321% (inactive).

For the compound `CO[C@H]1CN(C)C(=O)c2ccc(NC(=O)C3CC3)cc2OC[C@@H](C)N(C)C[C@H]1C`, the inhibition was 4.48% (inactive). Regarding `C=CC1=C(C(=O)O)N2C(=O)[C@@H](NC(=O)/C(=N/OCC(=O)O)c3csc(N)n3)[C@H]2SC1`, the inhibition is 71% (active).

For `C[C@@H]1CCCCO[C@@H](CN(C)C(=O)Cc2ccccc2)[C@@H](C)CN([C@@H](C)CO)C(=O)c2cc(NC(=O)c3ccccc3)ccc2O1`, the inhibition is -0.412% (inactive). The figure for `C[C@@H]1CN([C@@H](C)CO)C(=O)c2cc(C#CCN(C)C)cnc2O[C@@H]1CN(C)Cc1ccccn1` is 3.09% (inactive). The same measure for `CCCC(=O)Nc1ccc2c(c1)C(=O)N(C)[C@H]1CC[C@@H](CC(=O)NCc3cccc(F)c3)O[C@H]1CO2`: 0.49% (inactive). The same measure for `O=C(c1ccc(F)cc1)N1CCCCN2[C@@H](CO)[C@H](c3ccc(-c4ccccc4)cc3)[C@@H]2C1`: 1.69% (inactive). As to `COc1ccc(S(=O)(=O)Nc2cccc3c2O[C@@H](CN(C)C(=O)NC(C)C)[C@H](C)CN([C@@H](C)CO)C3=O)cc1`, the inhibition was 3.51% (inactive). The figure for `COc1cccc(C(=O)Nc2ccc3c(c2)C(=O)N(C)[C@H]2CC[C@H](CC(=O)N[C@@H](C)c4ccccc4)O[C@H]2CO3)c1` is 0.936% (inactive); for `CCC(=O)N1C[C@@H](C)[C@H](OC)CN(C)C(=O)c2ccc(NC(=O)NC(C)C)cc2OC[C@H]1C` it is -4.33% (inactive).

Broadly, the inhibition is the drop in the measured response relative to a control, in per cent.
